Reference: PMC11006913
Changes are numbered by the printed parent chain.

Experiments:
Assay in all cases: PBM; 200 nM protein, PBS
Conditions in all cases: dsDNA, one strand shown
HOXC9 [1] = target: HOXC9 (Homo sapiens, UniProt P31274 178-260, K195R)
HOXC10 [2] = target: HOXC10 (Homo sapiens, UniProt Q9NYD6 254-340)
HOXC9 [3] = target: HOXC9 (Homo sapiens, UniProt P31274 178-260)
MSX2 [4] = target: MSX2 (Homo sapiens, UniProt P35548 130-214, R199I)
ALX3 [5] = target: ALX3 (Homo sapiens, UniProt O95076 139-225, N203Q)
HOXC9 [6] = target: HOXC9 (Homo sapiens, UniProt P31274 178-260, R193K)
HOXC10 [7] = target: HOXC10 (Homo sapiens, UniProt Q9NYD6 254-340, K271E)
MSX2 [8] = target: MSX2 (Homo sapiens, UniProt P35548 130-214)
ALX3 [9] = target: ALX3 (Homo sapiens, UniProt O95076 139-225)
ALX3 [10] = target: ALX3 (Homo sapiens, UniProt O95076 139-225, L168Q)
HOXC9 [11] = target: HOXC9 (Homo sapiens, UniProt P31274 178-260, R222W)
ALX3 [12] = target: ALX3 (Homo sapiens, UniProt O95076 139-225, L168V)
MSX2 [13] = target: MSX2 (Homo sapiens, UniProt P35548 130-214, F161Y)
ALX3 [14] = target: ALX3 (Homo sapiens, UniProt O95076 139-225, N203S)
PRRX1 [15] = target: PRRX1 (Homo sapiens, UniProt P54821 80-166, F113S)
PRRX1 [16] = target: PRRX1 (Homo sapiens, UniProt P54821 80-166)
HOXA4 [17] = target: HOXA4 (Homo sapiens, UniProt Q00056 201-287, W262R)
HOXA4 [18] = target: HOXA4 (Homo sapiens, UniProt Q00056 201-287)
HOXB6 = HOXB6 (Homo sapiens, UniProt P17509 132-218)
HOXA4 [19] = target: HOXA4 (Homo sapiens, UniProt Q00056 201-287, W262F)
HOXA7 [20] = target: HOXA7 (Homo sapiens, UniProt P31268 116-202)
HOXA7 [21] = target: HOXA7 (Homo sapiens, UniProt P31268 116-202, W177C)
NKX3-2 [22] = target: NKX3-2 (Homo sapiens, UniProt P78367 192-278, P234S)
NKX3-2 [23] = target: NKX3-2 (Homo sapiens, UniProt P78367 192-278)
ALX4 [24] = target: ALX4 (Homo sapiens, UniProt Q9H161 200-286)
ALX4 [25] = target: ALX4 (Homo sapiens, UniProt Q9H161 200-286, Q225E)
PAX4 [26] = target: T1, PAX4 (Homo sapiens, UniProt O43316 9-242, R200K)
T1 sequence: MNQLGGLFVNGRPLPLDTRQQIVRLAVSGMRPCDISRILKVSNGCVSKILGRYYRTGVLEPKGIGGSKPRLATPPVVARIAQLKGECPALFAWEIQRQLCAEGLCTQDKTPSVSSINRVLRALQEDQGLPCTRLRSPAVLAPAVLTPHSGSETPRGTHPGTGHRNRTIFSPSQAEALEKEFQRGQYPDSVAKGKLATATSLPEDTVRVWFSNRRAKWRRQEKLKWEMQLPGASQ

PAX4 [27] = target: T2, PAX4 (Homo sapiens, UniProt O43316 9-242)
T2 sequence: T1 sequence with K192R

PAX4 [28] = target: T3, PAX4 (Homo sapiens, UniProt O43316 9-242, R200Q)
T3 sequence: T1 sequence with K192Q

PAX4 [29] = target: T4, PAX4 (Homo sapiens, UniProt O43316 9-242, F177V)
T4 sequence: T1 sequence with F169V, K192R

PAX4 [30] = target: T5, PAX4 (Homo sapiens, UniProt O43316 9-242, F177Y)
T5 sequence: T1 sequence with F169Y, K192R

PAX4 [31] = target: T6, PAX4 (Homo sapiens, UniProt O43316 9-242, R227W)
T6 sequence: T1 sequence with K192R, R219W

Chain of HOXC10 (Homo sapiens, UniProt Q9NYD6 254-340, K271E) (Q9NYD6 254-340 K271E): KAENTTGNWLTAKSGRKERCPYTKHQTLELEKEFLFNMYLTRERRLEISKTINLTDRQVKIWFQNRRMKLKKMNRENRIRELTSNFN
Chain of HOXA4 (Homo sapiens, UniProt Q00056 201-287, W262F) (Q00056 201-287 W262F): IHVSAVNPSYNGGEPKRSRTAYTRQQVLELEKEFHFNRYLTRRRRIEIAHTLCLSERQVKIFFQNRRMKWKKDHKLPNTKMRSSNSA
Chain of HOXA4 (Homo sapiens, UniProt Q00056 201-287, W262R) (Q00056 201-287 W262R): as the sequence (Q00056 201-287 W262F) above, with F62R counted along it
Chain of HOXC9 (Homo sapiens, UniProt P31274 178-260, R222W) (P31274 178-260 R222W): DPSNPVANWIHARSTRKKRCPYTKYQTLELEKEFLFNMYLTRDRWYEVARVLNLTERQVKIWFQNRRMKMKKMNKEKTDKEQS
Chain of HOXC10 (Homo sapiens, UniProt Q9NYD6 254-340) (Q9NYD6 254-340): as the sequence (Q9NYD6 254-340 K271E) above, with E18K counted along it
Chain of HOXA4 (Homo sapiens, UniProt Q00056 201-287) (Q00056 201-287): as the sequence (Q00056 201-287 W262F) above, with F62W counted along it
Chain of HOXC9 (Homo sapiens, UniProt P31274 178-260) (P31274 178-260): as the sequence (P31274 178-260 R222W) above, with W45R counted along it
Chain of HOXC9 (Homo sapiens, UniProt P31274 178-260, K195R) (P31274 178-260 K195R): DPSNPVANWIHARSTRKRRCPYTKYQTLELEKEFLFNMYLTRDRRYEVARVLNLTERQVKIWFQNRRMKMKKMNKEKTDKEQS
Chain of HOXC9 (Homo sapiens, UniProt P31274 178-260, R193K) (P31274 178-260 R193K): as the sequence (P31274 178-260 R222W) above, with R16K, W45R counted along it
Chain of ALX3 (Homo sapiens, UniProt O95076 139-225, L168Q) (O95076 139-225 L168Q): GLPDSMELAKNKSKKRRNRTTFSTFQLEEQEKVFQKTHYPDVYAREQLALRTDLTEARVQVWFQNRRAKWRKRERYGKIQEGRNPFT
Chain of ALX3 (Homo sapiens, UniProt O95076 139-225, N203S) (O95076 139-225 N203S): as the sequence (O95076 139-225 L168Q) above, with Q30L, N65S counted along it
Chain of ALX3 (Homo sapiens, UniProt O95076 139-225, L168V) (O95076 139-225 L168V): as the sequence (O95076 139-225 L168Q) above, with Q30V counted along it
Chain of ALX3 (Homo sapiens, UniProt O95076 139-225) (O95076 139-225): as the sequence (O95076 139-225 L168Q) above, with Q30L counted along it
Chain of ALX3 (Homo sapiens, UniProt O95076 139-225, N203Q) (O95076 139-225 N203Q): as the sequence (O95076 139-225 L168Q) above, with Q30L, N65Q counted along it
Chain of NKX3-2 (Homo sapiens, UniProt P78367 192-278) (P78367 192-278): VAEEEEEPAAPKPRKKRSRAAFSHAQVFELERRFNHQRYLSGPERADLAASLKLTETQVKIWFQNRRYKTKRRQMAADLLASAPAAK
Chain of MSX2 (Homo sapiens, UniProt P35548 130-214, F161Y) (P35548 130-214 F161Y): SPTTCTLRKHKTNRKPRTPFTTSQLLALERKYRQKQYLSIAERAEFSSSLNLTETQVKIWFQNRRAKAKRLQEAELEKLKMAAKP
Chain of ALX4 (Homo sapiens, UniProt Q9H161 200-286, Q225E) (Q9H161 200-286 Q225E): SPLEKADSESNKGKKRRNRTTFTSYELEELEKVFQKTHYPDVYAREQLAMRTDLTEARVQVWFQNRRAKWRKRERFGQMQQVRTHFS
Chain of HOXA7 (Homo sapiens, UniProt P31268 116-202, W177C) (P31268 116-202 W177C): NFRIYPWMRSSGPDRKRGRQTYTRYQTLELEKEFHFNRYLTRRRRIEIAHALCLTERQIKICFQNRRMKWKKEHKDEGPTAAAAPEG
Chain of PRRX1 (Homo sapiens, UniProt P54821 80-166) (P54821 80-166): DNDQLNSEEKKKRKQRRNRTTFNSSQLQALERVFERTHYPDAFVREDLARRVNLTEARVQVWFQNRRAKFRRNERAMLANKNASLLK
Chain of ALX4 (Homo sapiens, UniProt Q9H161 200-286) (Q9H161 200-286): as the sequence (Q9H161 200-286 Q225E) above, with E26Q counted along it
Chain of NKX3-2 (Homo sapiens, UniProt P78367 192-278, P234S) (P78367 192-278 P234S): as the sequence (P78367 192-278) above, with P43S counted along it
Chain of HOXA7 (Homo sapiens, UniProt P31268 116-202) (P31268 116-202): as the sequence (P31268 116-202 W177C) above, with C62W counted along it
Chain of PRRX1 (Homo sapiens, UniProt P54821 80-166, F113S) (P54821 80-166 F113S): as the sequence (P54821 80-166) above, with F34S counted along it
Chain of MSX2 (Homo sapiens, UniProt P35548 130-214) (P35548 130-214): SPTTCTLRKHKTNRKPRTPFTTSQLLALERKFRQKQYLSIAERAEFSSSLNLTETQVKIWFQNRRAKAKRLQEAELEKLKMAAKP
Chain of MSX2 (Homo sapiens, UniProt P35548 130-214, R199I) (P35548 130-214 R199I): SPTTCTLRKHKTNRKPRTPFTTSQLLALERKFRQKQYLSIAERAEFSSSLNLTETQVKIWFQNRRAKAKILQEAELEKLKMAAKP
Chain of HOXB6 (P17509 132-218): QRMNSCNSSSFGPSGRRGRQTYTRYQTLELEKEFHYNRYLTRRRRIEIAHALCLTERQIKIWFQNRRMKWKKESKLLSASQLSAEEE

With AGCCCTCC the binding signal (HOXC9 [1]) was 9.66 upbm affinity estimate (log intensity, higher = more binding, comparable within an allelic series), the binding signal (HOXC10 [2]) was 10 upbm affinity estimate (log intensity, higher = more binding, comparable within an allelic series) and the binding signal (HOXC9 [3]) was 9.73 upbm affinity estimate (log intensity, higher = more binding, comparable within an allelic series). The binding signal (MSX2 [4]) was 9.53 upbm affinity estimate (log intensity, higher = more binding, comparable within an allelic series), the binding signal (ALX3 [5]) was 7.79 upbm affinity estimate (log intensity, higher = more binding, comparable within an allelic series) and the binding signal (HOXC9 [6]) was 9.66 upbm affinity estimate (log intensity, higher = more binding, comparable within an allelic series). For the same sequence, the binding signal (HOXC10 [7]) was 10 upbm affinity estimate (log intensity, higher = more binding, comparable within an allelic series), the binding signal (MSX2 [8]) was 9.44 upbm affinity estimate (log intensity, higher = more binding, comparable within an allelic series) and the binding signal (ALX3 [9]) was 7.83 upbm affinity estimate (log intensity, higher = more binding, comparable within an allelic series). For the same sequence, the binding signal (ALX3 [10]) was 7.75 upbm affinity estimate (log intensity, higher = more binding, comparable within an allelic series), the binding signal (HOXC9 [11]) was 9.65 upbm affinity estimate (log intensity, higher = more binding, comparable within an allelic series) and the binding signal (ALX3 [12]) was 7.79 upbm affinity estimate (log intensity, higher = more binding, comparable within an allelic series). The binding signal (MSX2 [13]) was 9.49 upbm affinity estimate (log intensity, higher = more binding, comparable within an allelic series) and the binding signal (ALX3 [14]) was 7.76 upbm affinity estimate (log intensity, higher = more binding, comparable within an allelic series).
For ATATTGAC, the binding signal (HOXC9 [1]) was 11.1 upbm affinity estimate (log intensity, higher = more binding, comparable within an allelic series), the binding signal (PRRX1 [15]) was 10.1 upbm affinity estimate (log intensity, higher = more binding, comparable within an allelic series) and the binding signal (HOXC9 [3]) was 11.1 upbm affinity estimate (log intensity, higher = more binding, comparable within an allelic series). For the same sequence, the binding signal (HOXC9 [6]) was 11.1 upbm affinity estimate (log intensity, higher = more binding, comparable within an allelic series) and the binding signal (PRRX1 [16]) was 11.4 upbm affinity estimate (log intensity, higher = more binding, comparable within an allelic series).
For ATATAACG, the binding signal (HOXA4 [17]) was 10.4 upbm affinity estimate (log intensity, higher = more binding, comparable within an allelic series), the binding signal (HOXA4 [18]) was 11.4 upbm affinity estimate (log intensity, higher = more binding, comparable within an allelic series) and the binding signal (HOXB6) was 10.7 upbm affinity estimate (log intensity, higher = more binding, comparable within an allelic series).
For AATAGGTG, the binding signal (HOXA4 [17]) was 10.3 upbm affinity estimate (log intensity, higher = more binding, comparable within an allelic series), the binding signal (HOXA4 [18]) was 11.3 upbm affinity estimate (log intensity, higher = more binding, comparable within an allelic series) and the binding signal (HOXA4 [19]) was 10.3 upbm affinity estimate (log intensity, higher = more binding, comparable within an allelic series).
CGTCAATA was tested, and the binding signal (HOXA4 [17]) was 10.2 upbm affinity estimate (log intensity, higher = more binding, comparable within an allelic series) and the binding signal (HOXA4 [18]) was 10.9 upbm affinity estimate (log intensity, higher = more binding, comparable within an allelic series).
CGCTTAAC was tested, and the binding signal (HOXA4 [17]) was 10.2 upbm affinity estimate (log intensity, higher = more binding, comparable within an allelic series), the binding signal (HOXA4 [18]) was 11.2 upbm affinity estimate (log intensity, higher = more binding, comparable within an allelic series) and the binding signal (HOXA4 [19]) was 10.3 upbm affinity estimate (log intensity, higher = more binding, comparable within an allelic series).
With CAAGCTCG the binding signal (HOXC9 [1]) was 9.46 upbm affinity estimate (log intensity, higher = more binding, comparable within an allelic series), the binding signal (HOXA7 [20]) was 8.21 upbm affinity estimate (log intensity, higher = more binding, comparable within an allelic series) and the binding signal (HOXC9 [3]) was 9.49 upbm affinity estimate (log intensity, higher = more binding, comparable within an allelic series). For the same sequence, the binding signal (HOXC9 [6]) was 9.44 upbm affinity estimate (log intensity, higher = more binding, comparable within an allelic series), the binding signal (HOXC9 [11]) was 9.62 upbm affinity estimate (log intensity, higher = more binding, comparable within an allelic series) and the binding signal (HOXA7 [21]) was 8.29 upbm affinity estimate (log intensity, higher = more binding, comparable within an allelic series). For the same sequence, the binding signal (NKX3-2 [22]) was 10.3 upbm affinity estimate (log intensity, higher = more binding, comparable within an allelic series) and the binding signal (NKX3-2 [23]) was 10.3 upbm affinity estimate (log intensity, higher = more binding, comparable within an allelic series).
For GCCCGAGC, the binding signal (HOXC9 [1]) was 9.54 upbm affinity estimate (log intensity, higher = more binding, comparable within an allelic series), the binding signal (ALX4 [24]) was 8.18 upbm affinity estimate (log intensity, higher = more binding, comparable within an allelic series) and the binding signal (ALX4 [25]) was 8.13 upbm affinity estimate (log intensity, higher = more binding, comparable within an allelic series). The binding signal (HOXC9 [3]) was 9.62 upbm affinity estimate (log intensity, higher = more binding, comparable within an allelic series), the binding signal (HOXC9 [6]) was 9.44 upbm affinity estimate (log intensity, higher = more binding, comparable within an allelic series) and the binding signal (HOXC9 [11]) was 9.78 upbm affinity estimate (log intensity, higher = more binding, comparable within an allelic series).
CCCTCCAG was tested, and the binding signal (HOXC9 [1]) was 9.59 upbm affinity estimate (log intensity, higher = more binding, comparable within an allelic series), the binding signal (HOXC10 [2]) was 10.1 upbm affinity estimate (log intensity, higher = more binding, comparable within an allelic series) and the binding signal (HOXC9 [3]) was 9.64 upbm affinity estimate (log intensity, higher = more binding, comparable within an allelic series). The binding signal (HOXC9 [6]) was 9.54 upbm affinity estimate (log intensity, higher = more binding, comparable within an allelic series), the binding signal (HOXC10 [7]) was 10.1 upbm affinity estimate (log intensity, higher = more binding, comparable within an allelic series) and the binding signal (HOXC9 [11]) was 9.74 upbm affinity estimate (log intensity, higher = more binding, comparable within an allelic series).
With CACGATCA the binding signal (HOXA4 [17]) was 10.2 upbm affinity estimate (log intensity, higher = more binding, comparable within an allelic series), the binding signal (HOXA4 [18]) was 11 upbm affinity estimate (log intensity, higher = more binding, comparable within an allelic series) and the binding signal (HOXA4 [19]) was 10.3 upbm affinity estimate (log intensity, higher = more binding, comparable within an allelic series).
For CAGCCTTC, the binding signal (HOXC9 [1]) was 9.4 upbm affinity estimate (log intensity, higher = more binding, comparable within an allelic series), the binding signal (HOXC10 [2]) was 9.83 upbm affinity estimate (log intensity, higher = more binding, comparable within an allelic series) and the binding signal (PAX4 [26]) was 9.16 upbm affinity estimate (log intensity, higher = more binding, comparable within an allelic series). The binding signal (PAX4 [27]) was 9.3 upbm affinity estimate (log intensity, higher = more binding, comparable within an allelic series), the binding signal (HOXC9 [3]) was 9.46 upbm affinity estimate (log intensity, higher = more binding, comparable within an allelic series) and the binding signal (ALX3 [5]) was 7.71 upbm affinity estimate (log intensity, higher = more binding, comparable within an allelic series). The binding signal (PAX4 [28]) was 9.32 upbm affinity estimate (log intensity, higher = more binding, comparable within an allelic series), the binding signal (HOXC9 [6]) was 9.41 upbm affinity estimate (log intensity, higher = more binding, comparable within an allelic series) and the binding signal (PAX4 [29]) was 9.05 upbm affinity estimate (log intensity, higher = more binding, comparable within an allelic series). The binding signal (HOXC10 [7]) was 9.85 upbm affinity estimate (log intensity, higher = more binding, comparable within an allelic series), the binding signal (ALX3 [9]) was 7.49 upbm affinity estimate (log intensity, higher = more binding, comparable within an allelic series) and the binding signal (PAX4 [30]) was 9.15 upbm affinity estimate (log intensity, higher = more binding, comparable within an allelic series). For the same sequence, the binding signal (ALX3 [10]) was 7.82 upbm affinity estimate (log intensity, higher = more binding, comparable within an allelic series), the binding signal (HOXC9 [11]) was 9.69 upbm affinity estimate (log intensity, higher = more binding, comparable within an allelic series) and the binding signal (ALX3 [12]) was 7.71 upbm affinity estimate (log intensity, higher = more binding, comparable within an allelic series). For the same sequence, the binding signal (PAX4 [31]) was 9.26 upbm affinity estimate (log intensity, higher = more binding, comparable within an allelic series) and the binding signal (ALX3 [14]) was 7.68 upbm affinity estimate (log intensity, higher = more binding, comparable within an allelic series).
